A selection: hits, their analogues and other compounds. The true share with any hit is near 2.4%.
D2 antag – antagonizes the human D2 dopamine receptor. inhibition, % at 10 µM. HEK293 TREx D2 cells, calcium flux, dopamine EC80. actives 2% (n = 340,000). P14416. AID 485344; in the data active means inhibition above about 30%; inactive means below that, where a call was filed; further: 0% is about no effect
Target sequence (P14416 whole entry, looked up): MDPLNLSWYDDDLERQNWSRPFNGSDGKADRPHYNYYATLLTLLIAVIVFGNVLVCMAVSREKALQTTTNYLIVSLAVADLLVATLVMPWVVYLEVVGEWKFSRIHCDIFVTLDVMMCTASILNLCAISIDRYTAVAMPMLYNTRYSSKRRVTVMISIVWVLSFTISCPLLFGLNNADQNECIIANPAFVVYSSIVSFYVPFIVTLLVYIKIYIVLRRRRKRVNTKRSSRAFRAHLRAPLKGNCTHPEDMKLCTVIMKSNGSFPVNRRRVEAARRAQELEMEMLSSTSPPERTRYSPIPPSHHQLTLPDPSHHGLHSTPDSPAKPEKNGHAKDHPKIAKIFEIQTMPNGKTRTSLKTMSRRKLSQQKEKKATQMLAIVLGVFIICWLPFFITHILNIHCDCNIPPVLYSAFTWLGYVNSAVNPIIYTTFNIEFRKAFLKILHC
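Overnight-induced (tetracycline, 30 C) HEK293 T-REx cells carrying force-coupled D2 receive a no-wash calcium dye, then compound, then EC80 dopamine at 180 s; signals are read kinetically throughout.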
D2 ag-1 – agonists of human D2 dopamine receptor; P14416; HEK293 T-REx D2 cells, calcium flux agonist mode; activation, % at 2 µM; actives 0.53% (n = 340,000); AID 485358;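 active means activation over 3 SD above normal in the single-dose calcium agonist read, cut at about 30% in these data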; further: 0% is about no effect
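Agonism is scored from calcium flux in a force-coupled, inducible HEK293 cell line expressing D2, read kinetically for 180 s after compound addition against dopamine controls.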
D2 PAM-1 – positively modulates the human D2 dopamine receptor allosterically. actives 0.34% (n = 340,000). AID 485347. HEK293 T-REx D2, calcium flux, EC20 dopamine potentiation. P14416. potentiation, % at 10 µM;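 active means potentiation over 3 SD above the plate norm, cut at about 30% in these data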; further: 0% is about no effect
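Potentiation of an EC20 dopamine calcium response is measured in a force-coupled, tetracycline-inducible Hek293 Trex D2 line. Compound-only kinetic reads over 180 s flag agonists before dopamine addition.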
D2 ag-2 – activates the human D2 dopamine receptor; DiscoveRx PathHunter D2 beta-arrestin, luminescence, 90 min; 100% = 57 uM dopamine signal; activation, % (test concentration not listed); actives 0.084% (n = 360,000); AID 624465; in the data active means activation above about 40%
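Agonist mode: compounds alone added to overnight-plated D2 PathHunter cells for 90 min at 37 C, with 57 uM final dopamine (EC100) defining full response. Beta-arrestin recruitment detected by chemiluminescent reagent, read after 1 h at ambient temperature.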
D2 PAM-2 – human D2 receptor positive allosteric modulation; P14416; DiscoveRx D2 beta-arrestin cells, luminescence, 90 min; 100% = 57 uM dopamine signal; potentiation, % (concentration not given with the values); actives 0.23% (n = 360,000); AID 624464; in the data active means potentiation above about 50%
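PathHunter beta-arrestin assay in DiscoveRx D2 cells. Compounds were added with an EC20 of dopamine (50 nM final) for 90 min at 37 deg C. Luminescence was read 1 h after detection reagent, with 57 uM dopamine as the EC100 control.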
Starred values were filed as active, the others as inactive; ? = inconclusive; nt = no result given.

SMILES | D2 antag | D2 ag-1 | D2 PAM-1 | D2 ag-2 | D2 PAM-2
CC(Oc1ccccc1)C(=O)NC1CCCCCCC1 (stereo not given) | -11.7 | 0.3 | 7.1 | 4.1 | -11.1
CC1=Nc2ccc(Br)cc2C(c2ccccc2)N1CC(=O)NN (stereo not given) | 36.1* | -2.1 | -25.0 | -6.2 | -4.9
CC1(C)CC(=O)c2cc(OCC(=O)NCCCN3CCN(c4ccccc4F)CC3)ccc2O1 | 81.8* | 77.8* | -25.3 | ? | 3.7
CCCNC(=O)N1CCN(S(=O)(=O)c2ccc3c(ccn3C)c2)CC1 | nt | -1.4 | -2.0 | nt | nt
O=c1[nH]c(/C=C/c2ccc3c(c2)OCO3)c([N+](=O)[O-])c(=O)[nH]1 | -2.9 | 3.3 | -8.5 | nt | nt
O=C(CN1CCCCC1)N1CCN(c2ccccc2)CC1 | 22.8 | 2.0 | -5.9 | -4.6 | -0.6
O=C(Nc1nc2c(s1)CN(Cc1ccccc1)CC2)C1CCC1 | 51.4* | 1.6 | -1.9 | -1.1 | -7.2
Cc1cc(C)c(C#N)c(SCS(=O)Cc2ccc(Cl)cc2)n1 (stereo not given) | 36.7* | 0.0 | -7.5 | -0.2 | -16.3
O=[N+]([O-])c1ccc(S(=O)(=O)c2ccccc2)nc1 | -8.3 | -0.2 | 0.6 | 48.3* | -65.0
CCCOc1ccc(C(=O)NNC(=S)NC(=O)CC)cc1 | 72.4* | 0.1 | -10.8 | -6.4 | -18.4
NC(=O)C1CCN(C(=O)COc2ccc3c4c(c(=O)oc3c2)CCCC4)CC1 | 30.8* | 1.6 | 7.5 | -5.6 | -26.2
CCCOc1ccc(C(=O)NC(=S)NNC(=O)c2c(-c3ccccc3)noc2C)cc1 | 24.6 | 70.0* | -12.0 | -13.8 | -22.8
Cc1cc(C)c(C)c(OCCCCN2CCCCC2)c1 | 55.3* | 0.5 | -35.7 | 6.4 | -26.1
COc1ccccc1N1CCN(Cc2c[nH]c3ccccc23)CC1 | 48.0* | -0.2 | -17.3 | -1.0 | -19.8
Cc1nc2ccc(Cl)cc2nc(C)/c1=N\O | -11.1 | 0.6 | 8.4 | 12.8 | 83.1*
COc1ccccc1N1CCN(S(=O)(=O)/C=C/c2ccccc2)CC1 | 53.6* | 1.1 | -0.6 | -1.9 | 13.6
CCOC(=O)CCNC(=O)Nc1ccc2nc(C)n(Cc3cccc(Cl)c3)c(=O)c2c1 | -15.4 | -1.8 | 34.9* | 0.4 | 7.2
COc1ccc(-c2ccc3c(c2)c(C#Cc2ccsc2)c(-c2cc(OC)cc(OC)c2)n3C)cc1 | nt | nt | nt | 3.2 | -10.0
O=c1c(-c2ccc(Cl)cc2)c(C(F)(F)F)oc2c(CN3CCCCC3)c(O)ccc12 | nt | -0.4 | 11.2 | nt | nt
Cc1nn(S(=O)(=O)c2cccc([N+](=O)[O-])c2)c(C)c1Br | 2.4 | -0.8 | 0.7 | 12.4 | 62.2*
C=CCC1(O)C(=O)N2C(=C1C(=O)N1CCOCC1)c1ccccc1CC2(C)C (stereo not given) | 44.8* | 0.6 | -6.7 | -2.1 | -6.1
CCOc1ccc(NC(=O)Nc2cc(C(C)C)ccc2C)cc1 | 31.2* | -0.9 | -22.9 | nt | nt
CCN(CC)c1ccc(/C=C/c2cc(-c3ccccc3)c3ccccc3n2)cc1 | 43.3* | 53.8* | -5.9 | 1.9 | -2.6
CCOc1ccc(-c2nnc(N)s2)cc1 | 0.7 | -0.3 | 73.9* | -0.7 | -9.2
Cc1ccc(NC(=O)CCC(=O)c2ccccc2)cc1 | nt | nt | nt | -0.1 | -6.8
SMILES | D2 antag | D2 ag-1 | D2 PAM-1 | D2 ag-2 | D2 PAM-2
O=C(Nc1ccnn1C1CCN(Cc2ccccc2OC(F)F)CC1)c1cccc(F)c1 | 32.1* | 0.2 | -23.3 | -3.1 | -32.3
Nc1ccc(-c2ncc(-c3ccccc3)o2)cc1 | -0.1 | -2.0 | -3.7 | 2.2 | -3.8
Cc1ccccc1CN1C(=O)c2ccccc2S(=O)c2ccc(C(=O)NCc3ccc4c(c3)OCO4)cc21 (stereo not given) | nt | nt | -6.1 | nt | nt
Cc1ccc(C)c(N2CCN(CCCc3ccccc3)CC2)c1 | 51.3* | 1.6 | -25.2 | -5.9 | -4.6
O=C(NCC1CCCO1)c1cccc(Br)c1 (stereo not given) | -13.5 | -0.3 | -3.8 | 0.2 | 2.2
Cc1nnc(Sc2nc3ccccc3o2)c2ccccc12 | -10.4 | -0.4 | 32.2* | -3.1 | -19.1
Cc1ccc(S(=O)(=O)c2cc3ccccc3oc2=O)cc1 | 13.3 | -1.3 | 0.8 | -4.6 | -8.4
Cc1ccc(S(=O)Cc2nc(-c3ccc(C(=O)NC(C)c4ccccc4)cc3)oc2C)cc1 (stereo not given) | nt | -1.2 | 4.0 | nt | nt
CCN(CC)CCCNC(=O)c1ccccc1NC(=O)C1=CSCCO1 | nt | nt | nt | -3.3 | -16.6
CCCCCCc1cc2cc(-c3nnc(-c4ccccc4O)o3)c(=O)oc2cc1O | 19.5 | 39.0* | -6.1 | 5.9 | 2.0
CCn1c2ccccc2c2cc(/C=N/NC(=O)c3ccccc3C)ccc21 | 36.2* | -0.8 | -4.2 | -6.3 | -9.3
O=C(CN1CCC(NC(=O)C2CC2)CC1)Nc1cccc(F)c1 | 31.5* | 0.2 | -21.2 | -3.3 | -19.0
Cc1c(O)ccc(C(=O)CN2CCN(c3ccccc3F)CC2)c1O | -11.6 | 3.8 | 10.5 | -1.2 | -17.0
COC(=O)/C(=C/c1ccc(OC)cc1)NC(=O)c1ccco1 | 7.5 | 0.5 | -4.4 | -0.8 | 3.8
Cc1ccc(CNC(=O)c2ccc3c(c2)N(Cc2ccccc2Cl)C(=O)CS3)cc1 | nt | 0.8 | nt | nt | nt
Cc1c(Cl)cccc1NC(=O)c1cnc2sc(N3CCCC3)nn2c1=O | nt | 1.5 | -9.5 | nt | nt
COc1ccc(CN2CCN(Cc3c[nH]c4ccccc34)CC2)cc1OC | nt | nt | nt | -2.9 | -28.3
COC(=O)c1ccccc1NC(=O)CN1CCN(C23CC4CC(CC(C4)C2)C3)CC1 | 72.2* | 1.4 | -24.1 | -2.8 | -18.6
COc1cccc(Cn2c(NCc3ccc(C)cc3)nc3c2c(=O)n(C)c(=O)n3C)c1 | nt | -1.2 | 3.1 | nt | nt
CC1CCCCC1Nc1ncnc2sccc12 (stereo not given) | 36.4* | -0.1 | 14.0 | 6.1 | -6.0
O=C(Nc1ccc(S(=O)(=O)N2CCCCC2)cc1)c1ccc(CN2CCOCC2)cc1 | nt | nt | 42.3* | 1.7 | -9.1
COc1ccc(CNC(=O)CN2N=C(c3ccccc3)CCC2=O)c(OC)c1 | nt | 0.8 | -9.3 | nt | nt
CC1=C(C(=O)Nc2cccnc2)C(c2ccccc2)n2nc(SCc3ccccc3)nc2N1 (stereo not given) | nt | -0.3 | nt | nt | nt
COc1ccccc1N1CCN(C(CNS(=O)(=O)c2cccs2)c2cccnc2)CC1 (stereo not given) | 6.9 | 5.7 | -8.9 | -3.4 | -15.6
COc1cc(OC)cc(-c2nc3nc(C)c(CCC(=O)Nc4ccc(C)c(C)c4)c(C)n3n2)c1 | nt | 1.3 | -0.3 | nt | nt
O=c1[nH]c(/C=C/c2ccc([N+](=O)[O-])cc2)c([N+](=O)[O-])c(=O)[nH]1 | 3.1 | -0.1 | -1.6 | ? | 52.2*
O=C(Nc1ccc(Cl)c(C(=O)N2CCOCC2)c1)c1ccccc1 | 17.6 | -0.3 | 52.4* | -7.6 | -3.0
Cc1c(CNC2CCCCCC2)c(C(=O)O)c(C)n1Cc1cccc(Cl)c1 | nt | -1.4 | 13.4 | nt | nt

Screens as filed in PubChem BioAssay.
